KB-V1 cytotox – KB-V1 MDR subline cytotoxicity; KB-V1 MDR cells viability, CellTiter-Glo, 72 h; Potency, µM (top dose mostly 46.1 µM), usual class: cytotoxic; 3.4% of 400,000 active; AID 1347076; note: nearly all actives have a fitted effect of over 60% in size
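Potencies derive from concentration-effect curves fitted to normalized luminescence (CellTiter-Glo) of KB-V1 cells treated for 72 h at 37 degrees C in phenol-red-free DMEM containing 10% FBS.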
ATXN2 expr inh – reduces ATXN2 reporter expression in HEK-293 cells; 0.72% of 360,000 active; HEK-293 ATXN2-luciferase reporter, luminescence, 24 h; Potency, µM (titrated, usually from 57 µM), most hits filed as inhibitors; note: nearly all actives have a fitted effect of over 55% in size
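qHTS (up to 57 uM final) was run with 24 h compound exposure of reporter cells at 37 °C. Each well was multiplexed: SteadyGlo luminescence measured ATXN2-luciferase expression after a fluorogenic Gly-Phe-AFC viability readout (25 uM final).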
HT1080 IDH1KD tx – toxicity to HT-1080 IDH1 knockdown cells (counter line); HT-1080 IDH1 knockdown viability, ATP luminescence, 48 h; Potency, µM (doses to about 46.1 µM), usual class: cytotoxic; 2% of 360,000 active
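Using the IDH1-knockdown HT-1080 line run in the same batch and compound series as the NT line, viability after 48 h at 37 °C was determined by CellTiter-Glo luminescence and expressed as % activity.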
S2 tox – reduces viability in counter-screen for ATXN expression inhibitors. S2 cells (HEK-293 line with an ATXN2-luciferase reporter) viability, CellTiter-Fluor protease fluorescence, 24 h. Potency, µM (top dose mostly 56.7 µM), usual class: cytotoxic. 0.49% of 400,000 active. AID 651635; note: nearly all actives have a fitted effect of over 40% in size
HT1080-NT tox – kills 2HG-producing HT-1080-NT fibrosarcoma cells; Potency, µM (titrated, usually from 46.1 µM), most hits filed as cytotoxic; HT-1080-NT fibrosarcoma viability, CellTiter-Glo ATP luminescence, 48 h; AID 686970; 1.6% of 360,000 active;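 note: NT is the 2HG producing partner of a matched IDH1 knockdown line; nearly all actives have a fitted effect of over 55% in size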
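750 cells/well, RPMI + 5% FBS; 2 h settle, compound pin-transfer, 48 h at 37 degrees C. CellTiter-Glo 10 min RT, luminescence. Normalized to DMSO and media-only wells.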
KB-3-1 cytotox – kills parental KB-3-1 adenocarcinoma cells. Potency, µM (doses to about 46.1 µM), usual class: cytotoxic. AID 1347075. KB-3-1 viability, CellTiter-Glo ATP luminescence, 72 h. 1.4% of 400,000 active; note: nearly all actives have a fitted effect of over 60% in size
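Parental KB-3-1 viability, qHTS format: 72 h compound exposure, 37 °C; CellTiter-Glo; media-only wells and DMSO plates as controls; concentration-effect fits on corrected data.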
Of the large screens only hits and unclear results are named; the others gave an inactive call; ! = not active in a repeat. Rows were chosen to be rich in hits. Some 6.2% of all compounds tested hit in one or more screens of this group. Calls come from the whole dose curve; as a rule, active = well fitted curve in the direction sought with a large enough effect; inconclusive = small, poorly fitted or top-dose-only effect, or another doubt; inactive = no such curve, though single readings can be large; an effect the other way counts as inactive or inconclusive.

COc1cc(OC)c(/C=C/c2ccc3ccccc3n2)c(OC)c1	KB-3-1 cytotox 0.517µM (no result: ATXN2 expr inh, HT1080 IDH1KD tx, S2 tox, HT1080-NT tox)
COc1ccc(-c2nc3cc(C)c(Br)c(C)n3c2CC(C)(C)C)cc1OC	HT1080 IDH1KD tx inconclusive
Cc1cc(C(=O)CN2c3cccc4cccc(c34)S2(=O)=O)c(C)n1C	HT1080 IDH1KD tx 15µM, KB-3-1 cytotox inconclusive
COCCN(C(=O)Cc1cccs1)c1nnc(-c2ccncc2)s1	none
COc1ccc(CNC(=O)c2cn(Cc3ccc(S(=O)(=O)N(C)C)cc3)c(=O)s2)cc1	KB-V1 cytotox 23µM, HT1080 IDH1KD tx inconclusive, KB-3-1 cytotox inconclusive
COc1cc(CNC(=O)Nc2nc(C(N)c3ccccc3)cs2)cc(OC)c1OC (configuration not stated)	KB-V1 cytotox inconclusive, KB-3-1 cytotox inconclusive
O=C(C[C@H]1C[C@H](C(=O)N2CCOCC2)[C@@]2(CCC3CCCC3)c3[nH]c4cc(-c5ccco5)ccc4c3CCN2C1=O)NCCN1CCOCC1	ATXN2 expr inh inconclusive, HT1080 IDH1KD tx inconclusive, KB-3-1 cytotox inconclusive (no result: S2 tox)
CCCCOc1cccc(C(=O)N(Cc2ccc(C)o2)c2ccccn2)c1	S2 tox inconclusive (no result: HT1080 IDH1KD tx, HT1080-NT tox)
Cc1ccccc1C(=O)N1CC/C(=N\OS(=O)(=O)O)c2ccc(Cl)cc21	none (no result: KB-V1 cytotox, HT1080 IDH1KD tx, HT1080-NT tox, KB-3-1 cytotox)
OC1CCCN(Cc2cccc3ccccc23)C1 (configuration not stated)	none
O=C(Nc1ccccc1C(=O)N1CCCCC1)c1nsc2ccccc12	none (no result: ATXN2 expr inh, HT1080 IDH1KD tx, S2 tox, HT1080-NT tox)
Cc1ccc(C(=O)N2CCC(N3CCN(Cc4ccc(F)cc4)C(=O)C3=O)CC2)cc1	none (no result: HT1080 IDH1KD tx, HT1080-NT tox)
COc1ccc(/C=N/Nc2nc(N3CCCCC3)nc(N3CCCCC3)n2)cc1[N+](=O)[O-]	none
CC(C)(C)C(=O)Nc1ccc(C(=O)OC2CCCCC2)cc1	KB-V1 cytotox inconclusive, HT1080 IDH1KD tx inconclusive, HT1080-NT tox 13µM
CCOc1cc(CNCCO)cc(Br)c1OCc1ccccc1	KB-V1 cytotox inconclusive, ATXN2 expr inh inconclusive, HT1080 IDH1KD tx inconclusive, S2 tox inconclusive, HT1080-NT tox 20.6µM, KB-3-1 cytotox inconclusive
Cc1ccc(OCC(=O)N2CCc3ccccc32)c([N+](=O)[O-])n1	KB-3-1 cytotox 23µM
Cc1cc2ccccn2c1C(=O)c1ccccc1F	KB-V1 cytotox inconclusive, HT1080 IDH1KD tx inconclusive, HT1080-NT tox 15µM, KB-3-1 cytotox inconclusive
Cc1cccc(-n2c(SCC(=O)NCc3ccco3)nc3ccccc3c2=O)c1	KB-V1 cytotox 10µM, HT1080 IDH1KD tx inconclusive
OC1CCCN(CC(O)COc2ccc(-c3ccccc3)cc2)C1 (configuration not stated)	KB-V1 cytotox inconclusive, HT1080 IDH1KD tx inconclusive, HT1080-NT tox inconclusive
CC(C)CNC(=S)N1CCC(C(=O)c2ccc(Cl)cc2)CC1	S2 tox inconclusive (no result: ATXN2 expr inh)
COc1ccc(C(C[N+](=O)[O-])C2(c3ccc(OC)c(OC)c3)C(=O)c3ccccc3C2=O)cc1 (configuration not stated)	KB-V1 cytotox inconclusive, HT1080 IDH1KD tx 21µM, HT1080-NT tox inconclusive, KB-3-1 cytotox inconclusive
COc1ccc2ccccc2c1/C=N/n1cnnc1	none (no result: ATXN2 expr inh)
CCCCCCSc1cc(-c2nc3ccc(C)cn3c2NCc2ccccc2)ccc1OC	KB-V1 cytotox 13µM!, HT1080 IDH1KD tx inconclusive, S2 tox 20µM, HT1080-NT tox inconclusive, KB-3-1 cytotox inconclusive
COc1ccc(C(=O)NCCN(C)C)c2nc3ccccc3cc12	KB-V1 cytotox 8.2µM, ATXN2 expr inh 3.4µM, HT1080 IDH1KD tx 21µM, S2 tox inconclusive, HT1080-NT tox inconclusive, KB-3-1 cytotox inconclusive
CN(C)CCCN(Cc1cc2cc3c(cc2[nH]c1=O)OCO3)C(=S)Nc1cccc(Cl)c1	HT1080-NT tox 14.6µM
CCOCCCN(Cc1ccco1)C(=O)c1cc2c(s1)-c1c(C)cccc1OC2	KB-V1 cytotox inconclusive, ATXN2 expr inh inconclusive (no result: HT1080 IDH1KD tx, HT1080-NT tox)
COc1ccccc1C(=O)Nc1cc2c(cc1N1CCCCC1)n(C)c(=O)n2C	none (no result: HT1080 IDH1KD tx, HT1080-NT tox)
CCOC(=O)c1c(-c2ccc(OC)cc2)csc1NC(=O)CNCc1ccco1	KB-V1 cytotox 10µM, S2 tox inconclusive
CCC(C)n1c(SCc2ccccc2)nc2ccsc2c1=O (configuration not stated)	KB-V1 cytotox 10µM, KB-3-1 cytotox inconclusive
CC(=O)N[C@@H]1C=C[C@@H](CC(=O)NCc2ccc(Cl)cc2)O[C@@H]1CO	none (no result: ATXN2 expr inh, S2 tox)
COc1ccc(C(=O)O/N=C(\N)c2ccccn2)cc1	ATXN2 expr inh 11µM, HT1080 IDH1KD tx 16µM, HT1080-NT tox 13µM, KB-3-1 cytotox inconclusive
CCN1C[C@@H]2[C@@H]3C(=O)N(Cc4ccccc4)C(=O)[C@@H]3[C@](Cc3ccccc3)(C1=O)N2C(=O)c1ccc(Cl)c(Cl)c1	KB-V1 cytotox 18.4µM, ATXN2 expr inh inconclusive, S2 tox inconclusive, KB-3-1 cytotox inconclusive

Screening data deposited in PubChem BioAssay by National Center for Advancing Translational Sciences (NCATS).
